Hits are enriched below; roughly 19% of the tested compounds scored in any of these assays.
BCR signal inh – inhibitors of chronic active B-cell receptor signaling. ABC-DLBCL IkBa-CBG/CBR reporter, luminescence ratio, 4 h. Potency, µM (doses to about 46.1 µM), for the others: at the highest dose activity change, negative = inhibition, most hits filed as inhibitors. actives 0.05% (n = 340,000). AID 493014; active = well fitted inhibition curve with a large enough effect in the signal ratio, with a control signal flat, not every such curve was filed as active; inconclusive = small, poorly fitted or top-dose-only effect, or effect the other way, or a change in a side signal; the % refers to the signal ratio;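 note: potency is the fitted concentration of half-maximal effect; plate controls were basal doxycycline-induced cells for no effect and cells given 10 µM MG132 for full effect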
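Concentration-response series (up to 46 uM) were applied to TMD8 dual-reporter cells for 4 h at 37C with doxycycline. Green/red ratio, after filter-overlap correction, defined %Activity; red signal alone was normalised to basal cells and zero luminescence.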
MCF10A rereplic – inducers of DNA re-replication in MCF 10A breast cells | MCF 10A DNA re-replication, Hoechst nuclear intensity, 48 h | actives 2.9% (n = 350,000) | Potency, µM (series often up to 46.1 µM), for inactives: at the highest dose activity, positive = re-replication, hits mostly activators; note: potency is the fitted concentration of half-maximal effect; % of control where 0% means no effect; nearly all actives have a fitted effect of over 50% in size
TDP1 cell noCPT – qHTS for Inhibitors of human tyrosyl-DNA phosphodiesterase 1 (TDP1): qHTS in cells in absence of CPT. DT40 Tdp1-/- hTDP1 cells, no CPT, ATP luminescence, 48 h. Potency, µM (doses to about 46.2 µM), inactives show at the top dose activity change, negative = growth inhibition, hits mostly inhibitors. actives 15% (n = 420,000); note: potency is the fitted concentration of half-maximal effect; % is set by controls: 0 for no effect and ±100 for the full control effect; nearly all actives have a fitted effect of over 55% in size
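Stably hTDP1-transfected Tdp1-null chicken DT40 cells were treated with library compounds minus camptothecin and grown for at least 48 hr at 37 °C, after which cellular ATP was quantified by luminescence.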
IL-1B inflam inh – inhibitors of inflammasome signaling (IL-1 beta secretion); THP-1 LPS/ATP IL-1B secretion, AlphaLISA, 16 h; stronger effect = lower value; activity change, % at 57.5 µM; actives 4.7% (n = 360,000); in the data active = activity change below about -50%; inconclusive = mostly about -30% to -49%; note: % is set by controls: 0 for no effect and ±100 for the full control effect
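Secreted IL-1B measured by AlphaLISA bead assay after 16 h compound exposure of THP-1 cells; compounds (final up to 57.5 uM) added 1 h before LPS (250 ng/mL) and ATP (1.25 mM) stimulation; lower signal means less secretion.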
SW480 rerep – inducers of DNA re-replication in SW480 colon cancer cells. AID 624297. SW480 DNA re-replication, Hoechst DNA content imaging, 48 h. Potency, µM (highest dose often 46.1 µM), for inactives: top-dose re-replication activation, actives largely listed as activators. actives 1.8% (n = 340,000); note: potency is the fitted concentration of half-maximal effect; % of control where 0% means no effect; nearly all actives have a fitted effect of over 55% in size
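SW480 cells exposed to compounds for 48 hr at 37 C, 5% CO2, then Hoechst-stained 40 min. Nuclear DNA content imaged by fluorescence scanning (405 nm excitation, 500-530 nm emission); re-replication scored as increased high-intensity nuclei.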
TDP1 cell CPT – DT40-hTDP1 cell growth loss with CPT; chicken DT40 Tdp1-/-;hTDP1 cells + 20 nM CPT, ATP luminescence, 48 h; Potency, µM (highest dose often 46.2 µM), inactives show at the top dose activity change, negative = growth inhibition, hits mostly inhibitors; actives 12% (n = 420,000); AID 686979; note: potency is the fitted concentration of half-maximal effect; % is set by controls: 0 for no effect and ±100 for the full control effect; nearly all actives have a fitted effect of over 55% in size
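Chicken DT40 Tdp1-/- cells stably complemented with human TDP1 were seeded at 400 cells/well in medium containing 20 nM camptothecin, exposed to pin-transferred compounds, and grown at 37 °C for at least 48 hr. Viability was read as ATP luminescence.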
* hit, by the source's call; ? = inconclusive; . = no result given. Unless noted, calls come from the whole dose curve; as a rule, active = well fitted curve in the direction sought with a large enough effect; inconclusive = small, poorly fitted or top-dose-only effect, or another doubt; inactive = no such curve, though single readings can be large; an effect the other way counts as inactive or inconclusive.

SMILES	BCR signal inh	MCF10A rereplic	TDP1 cell noCPT	IL-1B inflam inh	SW480 rerep	TDP1 cell CPT
CCc1ccc2oc(-c3ccc(C)c(NC(=O)Cc4ccccc4)c3)nc2c1	.	.	-19.0%	.	.	-20.9%
O=C1c2cccc3cccc(c23)C(=O)N1c1ccncc1	?	-2.0%	?	-5.6	-9.2%	?
Cc1ccc(NC(=O)c2cc(S(=O)(=O)N3CCCc4ccccc43)ccc2F)cc1F	?	.	6.51µM*	.	.	16.4µM*
Cc1ccc(NC(=O)c2cnc(N3CCCCC3)c3ccccc23)cc1Cl	.	.	?	.	.	20.6µM*
CCOC(=O)c1c(N)sc2c(OCC)c(Br)ccc12	?	?	?	-24.0	20.6µM*	?
CCOc1ccccc1Nc1nc(-c2sc(NC(=O)c3ccco3)nc2C)cs1	?	0.2%	14.6µM*	20.8	-1.4%	14.6µM*
CCC1CN(C(=O)NCc2cccc(OC)c2)c2ccccc2O1 (centres undefined)	0.6%	?	14.6µM*	10.1	-7.8%	?
CC(=O)c1cccc(-c2ccnc3c2CC(C(=O)NCC2CC2)O3)c1 (centres undefined)	.	.	?	64.6	.	23.1µM*
COc1ccc(CN(C)C(=O)c2ccc(OCC(=O)Nc3cccc(C(F)(F)F)c3)c(OC)c2)c(OC)c1	?	?	?	-76.9*	?	?
COc1ccc(-c2nc(N)nc(C)c2-c2ccc(Cl)cc2)c(O)c1	2.7%	7.3%	-16.6%	36.6	15.1%	-32.8%
CCOC(=O)c1ccc(C(=S)N2CCCC2)cc1	-1.5%	8.3%	1.9%	11.4	6.0%	8.9%
N#Cc1cccc(NC(=O)Nc2cccs2)c1	?	-5.5%	16.4µM*	-8.7	-6.7%	?
CC1ON=C(c2ccccn2)N(Cc2ccc3c(c2)OCO3)C1=O (centres undefined)	.	.	?	43.3	.	?
CCc1nn(CC(=O)NCCOC)c(=O)c2cc3cc(F)ccc3n12	.	.	2.0%	.	.	16.6%
COc1cc(OC)c(NC(=O)COc2ccccc2-c2nnc(-c3ccccc3)o2)cc1Cl	.	.	-13.9%	.	.	-16.2%
Cc1cccc2nc(-c3cccc(NC(=O)Cc4ccccc4)c3)cn12	2.1%	5.9%	?	?	-3.2%	?
CN1C(=O)C2(N=c3ccccc3=N2)c2ccccc21	11.8%	15.5%	14.6µM*	8.1	-0.8%	?
COc1cc(/C=N\NC(=O)c2ccc(-c3ccccc3)cc2)cc(OC)c1O	?	?	-25.2%	?	-0.5%	?
Cc1nc2c(OCc3ccccc3)cccn2c1CC#N	.	.	-56.1%	.	.	?
COc1ccc(C(=O)Nc2ccc(NC(=O)c3cc(OC)c(OC)c(OC)c3)cn2)cc1	-0.7%	29.4%	-20.9%	-10.2	3.2%	?
CCCC(O)c1nc2ccccc2n1CCCOc1ccc(Cl)cc1 (centres undefined)	.	.	3.26µM*	.	.	3.66µM*
CN(Cc1ccc(F)cc1)S(=O)(=O)c1nnc(NC(=O)c2ccc(F)cc2)s1	.	.	14.6µM*	.	.	?
CC(C)Oc1ccc(C(=O)N2CCN(c3nc4c(F)cc(F)cc4s3)CC2)cc1	?	.	?	.	.	-26.7%
C=CCC1(CC=C)CC(Cc2cnccn2)N(C(=O)OC(C)(C)C)C1 (centres undefined)	.	.	?	11.2	.	?
COc1ccc([C@H]2N[C@]3(CCCN(Cc4ccc(C)cc4)C3=O)[C@H]3C(=O)N(Cc4ccccc4)C(=O)[C@@H]23)cc1	.	.	16.4µM*	-12.7	.	?
SMILES	BCR signal inh	MCF10A rereplic	TDP1 cell noCPT	IL-1B inflam inh	SW480 rerep	TDP1 cell CPT
CCN1CCN(c2c(Cl)cccc2NC(=O)c2cc3ccccc3o2)CC1	.	?	18.4µM*	-24.6	15.7%	?
COc1ccccc1NC(=O)CN1CCN(c2ccccc2F)CC1	-0.9%	18.6%	?	-9.0	-1.9%	20.6µM*
COc1cccc(C(=O)NC(C)c2ccc(-c3ccccc3)cc2)c1OC (centres undefined)	14.4%	?	?	-64.3*	?	?
CCOC(=O)c1cnn(-c2ccc(C(=O)Nc3cc(OC)c(OC)c(OC)c3)cc2)c1N	0.5%	.	?	.	.	?
CS(=O)(=O)N1CCC2(CCN(C(=O)Nc3cccc(F)c3)CC2)CC1	.	.	-25.8%	.	.	-5.8%
COC(=O)c1ccccc1O	.	0.3%	-8.0%	.	3.2%	-10.7%
COc1cccc(-c2sc3ccc(OC)cc3c2-c2ccc(OCCN3CCOCC3)cc2)c1	0.7%	?	?	-11.4	7.6%	16.4µM*
COC(=O)c1c(-c2ccc(F)cc2)csc1NC(=O)C1CCCO1 (centres undefined)	-6.1%	?	?	-17.9	?	?
Cc1c(OCC(=O)N[C@H](C(=O)O)c2ccccc2)ccc2c3c(c(=O)oc12)CCCC3	12.1%	?	-15.7%	-7.3	-5.1%	2.8%
Cn1cc(C(=O)NCCc2ccc(Cl)cc2)c(=O)c2cc(S(=O)(=O)N3CCOCC3)ccc21	.	.	0.1%	.	.	-13.8%
COCCN(CC1CCCN(C2Cc3ccccc3C2)C1)C(=O)c1ccc(C(C)=O)cc1 (centres undefined)	2.4%	?	?	-16.6	0.316µM*	-2.5%
